In all, about 360,000 compounds went through this assay and about 7,500 (2.1%) were called active. Where a call stands in place of a potency, no number is given. Roughly 20% stayed inconclusive and do not appear here. This is one part of a sample in which actives are shown more often than they occur. A number with no mark means an inactive call. The call rests on the fitted dose curve; in most records, active means well fitted inhibition curve with a large enough effect; inconclusive means small, poorly fitted or top-dose-only effect, or effect the other way; inactive means flat fitted curve, though single readings scatter.
Potency means the concentration at half of the fitted maximal effect.

This assay in a line: Nrf2 qHTS screen for inhibitors. Further: nearly all actives have a fitted effect of over 60% in size. As to conditions: A549 ARE-Fluc reporter, luciferase luminescence, 18-24 h; series mostly up to 46 µM. The procedure, abridged: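 In this cell-based qHTS, ARE-driven firefly luciferase in A549 cells reports Nrf2 activity; the luminescent signal after BugLite lysis is the measured value, with a prior CellTiter-Fluor read for cell health.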
Background: qHTS replaces the single test concentration by a dilution series.
Turning to `O=C(NCc1cccnc1)C(=O)NCC(c1cccnc1)N1CCN(c2ccccc2)CC1` (centres undefined), the Potency entry is “inactive”.
The same measure, in the same setting: then `CCOc1cccc2c1N[C@@H](c1ccc(C(=O)O)cc1)[C@H]1CC=C[C@@H]21`, with “inactive”; and `O=C(CN1CCN(c2nc(-c3ccccc3)cs2)CC1)NCc1ccc2c(c1)OCO2`, with 23.1 µM (active).
For the molecule `Cn1c(=O)n(C)c2cc(NS(=O)(=O)c3ccc(F)cc3)ccc21`, the Potency entry is “inactive”.
As to `Cc1nc2ccc(S(=O)(=O)N(CC(=O)Nc3ccc(F)cc3)Cc3ccccc3)cc2s1`, the Potency result is “inactive”.
For `COc1ccc(CCNC(=O)CCCCn2c(=O)c3ccccc3n(Cc3ccccc3)c2=O)cc1OC`, the Potency result is “inactive”.
Same read-out and setting: then `Cc1onc(-c2ccccc2Cl)c1C(=O)OCC(=O)c1ccccc1`, with “inactive”; and `CCN(CC)S(=O)(=O)c1ccc(C(=O)N=c2sc3cccc(OC)c3n2C)cc1`, with “inactive”.
On the same count and under the same terms, then `COc1ccccc1NC(=O)C(=O)c1cc(C)n(-c2ccccc2F)c1C`, with “inactive”; and `COc1cccc(C=CC(=O)C=CC=Cc2ccccc2)c1`, with “inactive”.
`CCCCNC(=O)Cn1c(SCc2cccc(Cl)c2)nc2ccncc21`: the Potency entry was “inactive”.
Still for that read-out and setting: to `CCN(CC)S(=O)(=O)c1ccc(CNC(=O)CN2C(=O)NC3(CCc4ccccc43)C2=O)cc1` (centres undefined) belongs “inactive”; to `COc1ccc(CCNC(=O)CSc2nc(-c3ccc(OC)c(OC)c3)ccc2C#N)cc1`, 18.4 µM (active); to `CCCCN(C(=O)CSCc1ccc(C)cc1)c1c(N)n(Cc2ccccc2)c(=O)[nH]c1=O`, “inactive”.
The same measure, in the same setting: then `O=C(Cn1cc(SCc2cccc(Cl)c2)c2ccccc21)N1CCCCC1`, with “inactive”; and `COc1ccc(C2NCCCC2c2ccccc2)cc1` (centres undefined), with “inactive”; and `COc1ccc(NS(=O)(=O)c2ccc(Oc3c(C#N)cccc3C#N)cc2)cc1`, with 13 µM (active).
Same read-out and setting: then `CC(=O)c1c(C)[nH]c(C(=O)OCC(=O)Nc2c(C)n(C)n(-c3ccccc3)c2=O)c1C`, with “inactive”; and `Cc1ccc(OCCNC(=O)c2cccc(S(=O)(=O)N3CCN(Cc4ccccc4)CC3)c2)cc1`, with 11.6 µM (active).
With `CCCN(CC(=O)Nc1ccccc1C)C(=O)c1ccc2[nH]c3c(c2c1)CC(C)CC3` (centres undefined), the Potency is 20.6 µM (active).
On the same count and under the same terms, then `CCOC(=O)c1c(-c2ccccc2)oc2cc(Br)c(O)cc12`, with “inactive”.
As for `COc1ccc(N2CCN(S(=O)(=O)c3ccc4c(c3)CC(=O)N4)CC2)cc1`, the activity change, negative = inhibition was -2.13% [at 92.2 µM].
For the molecule `CCn1nccc1C(=O)Nc1ccc(Cl)c(Cl)c1`, the Potency result is “inactive”.
Same read-out and setting: to `Cn1c2ccccc2c(=O)c2c(O)cccc21` belongs “inactive”; to `CCOC(=O)N1CCC(NC(=O)c2cnn(-c3cccc(C)c3)c2C2CCN(C(=O)OC(C)(C)C)CC2)CC1`, “inactive”.
Regarding `Cc1ccccc1-c1cc(C(=O)NCc2cccs2)n(CC2CC(c3cccnc3)=NO2)n1` (centres undefined), the Potency was 20.6 µM (active).
Same read-out and setting: then `Cc1nn(-c2ccc(N3CCCCC3)nn2)c(C)c1CCC(=O)NCc1ccc(F)cc1`, with “inactive”; and `Cc1nc2c(-c3ccccc3)c(C)[nH]n2c(=O)c1Cl`, with 20.6 µM (active); and `Cc1ccc(NC(=O)c2cccc(S(=O)(=O)N3CCCc4ccccc43)c2)nc1`, with 10.3 µM (active).
Still for that read-out and setting: then `COCCOC(=O)c1[nH]c2c(c1C)C(=O)CC(c1ccc(OC)cc1)C2` (centres undefined), with “inactive”; and `CCN(CC)S(=O)(=O)c1ccc(N(C)Cc2ccc(C(F)(F)F)cc2)nc1`, with 18.4 µM (active); and `CCOC(=O)/C(C#N)=C/c1ccc(N2CCCCC2)cc1`, with “inactive”.
On the same count and under the same terms, then `COC(=O)CSc1nc2ccccc2c(=O)n1Cc1ccccc1`, with “inactive”; and `Cc1ccccc1CS(=O)(=O)CC1Nc2ccc(C(=O)NCc3ccc(Cl)cc3)cc2NC1=O` (centres undefined), with “inactive”.

These data come from PubChem BioAssay AID504444 (National Center for Advancing Translational Sciences (NCATS), 2011).
